# From PubChem BioAssay AID686979 (National Center for Advancing Translational Sciences (NCATS), 2013)
# In all, about 420,000 compounds went through this assay and about 50,000 (12%) were called active. Roughly 26% stayed inconclusive and do not appear here. The call rests on the fitted dose curve; in most records, active means well fitted inhibition curve with a large enough effect; inconclusive means small, poorly fitted or top-dose-only effect; inactive means flat fitted curve, though single readings scatter. For the sample, actives were picked, then their nearest neighbours and some compounds at random.
# Test: qHTS for Inhibitors of human tyrosyl-DNA phosphodiesterase 1 (TDP1): qHTS in cells in presence of CPT; further: nearly all actives have a fitted effect of over 55% in size
# Details: chicken DT40 Tdp1-/-;hTDP1 cells + 20 nM CPT, ATP luminescence, 48 h; series mostly up to 46.2 µM; activity change, negative = growth inhibition: at the top concentration
# Summary of the method: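 Cell growth measured by CellTiter-Glo luminescence after a minimum 48 h, 37 C compound exposure with 20 nM CPT in Tdp1-knockout DT40 cells stably expressing hTDP1, seeded 400/well; qHTS titration format.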
# On the % scale 0 is the no-effect control and ±100 the full control effect; potency means the concentration at half of the fitted maximal effect.
SMILES,"activity change, negative = growth inhibition",Potency
COc1ccc(Cn2c(-c3ccc(Cl)cc3)c[n+]3ccccc23)cc1,–,1.84 µM (active)
Fc1ccc(Nc2nnns2)cc1,-18.8% (inactive),–
O=C(Nc1cccc([N+](=O)[O-])c1)Nc1ccc(Cl)cn1,4.19% (inactive),–
OC(COc1ccccc1)CN1CCN(c2cccc(Cl)c2)CC1 (centres undefined),-8.22% (inactive),–
CC(Sc1ncnc2c1cnn2-c1ccccc1)C(=O)Nc1ccc(N2CCOCC2)cc1 (centres undefined),4.76% (inactive),–
Cc1ccc(C)c(-n2c(SCC(=O)O)nc3sc4c(c3c2=O)CCCC4)c1,-11.5% (inactive),–
C[C@H](CO)N1C[C@H](C)[C@@H](CN(C)S(=O)(=O)c2ccc(F)cc2)Oc2c(NC(=O)Nc3ccccc3)cccc2C1=O,-28.6% (inactive),–
Cc1nn2c(=O)cc(COC(=O)CNC(=O)c3ccc(F)cc3)nc2s1,-0.0721% (inactive),–
CC1O[C@@H](OC2C(O)C(C)O[C@H](OC(=O)[C@]34CCC(C)(C)C[C@H]3C3=CCC5[C@@]6(C)CC(O)C(O[C@@H]7OC(CO)C(O)[C@@H](O)[C@@H]7O)[C@@](C)(C(=O)O)C6CC[C@@]5(C)[C@]3(CO)CC4)C2O[C@H]2OC(C)[C@@H](O[C@@H]3OCC(O[C@@H]4OC(CO)C(O)[C@H](O)C4O)[C@@H](O)[C@@H]3O)[C@H](O)C2O)C(O)C(O)C1O (some centres undefined),11.8% (inactive),–
Cc1csc(NC(=O)c2ccc(C)s2)n1,-0.098% (inactive),–
COc1ccc(S(=O)(=O)NCC(c2ccc(N(C)C)cc2)N2CCc3ccccc32)cc1OC (centres undefined),-11.8% (inactive),–
COc1ccc(-c2csc(N3CCN(Cc4ccc5c(c4)OCO5)CC3)n2)cc1,-5.07% (inactive),–
CCOC(=O)c1cn[nH]c1NC(=S)Nc1ccccc1,-2.15% (inactive),–
CN(CC(=O)NCCc1ccc(S(N)(=O)=O)cc1)CC(=O)Nc1ccc(F)c(F)c1F,-2.55% (inactive),–
CN(C)CCCNC(=O)c1cc(C(=O)Cc2ccc(Cl)cc2)c[nH]1,-24% (inactive),–
CCN1CCN(C(=O)c2cc3cc4ccc(OC)cc4nc3s2)CC1,28.6% (inactive),–
Cc1cccc(C(=O)N2CCc3cc(CNC(=O)Cc4ccc(F)cc4)ccc32)c1,–,16.4 µM (active)
CN(C)CCN(C(=O)CN1C(=O)c2ccccc2C1=O)c1nc2cc3c(cc2s1)OCCO3,-10.4% (inactive),–
C=CCn1nc(-c2ccccc2)c2c(C)onc2c1=O,8.61% (inactive),–
CC(Oc1ccc2c(-c3ccccc3)cc(=O)oc2c1)C(=O)NC(Cc1c[nH]c2ccccc12)C(=O)O (centres undefined),6.52% (inactive),–
CCOC(=O)c1ccccc1NC(=O)CCc1c(C)nc2c(c1C)c(=O)n(C)c(=O)n2C,11.4% (inactive),–
CCNC(=O)C1(C)CCN(C(=O)c2ccccc2)C1 (centres undefined),-20.3% (inactive),–
CCN(CC)C(=O)CSc1nc2ccccc2o1,1.95% (inactive),–
CC1CCCN(Cc2c(O)ccc3c(=O)c(Oc4ccc(C(C)(C)C)cc4)c(C(F)(F)F)oc23)C1 (centres undefined),-18.6% (inactive),–
Cn1nnnc1SCc1cc(=O)[nH]c2ccccc12,1.58% (inactive),–
CC(C)c1ccc(C2C(C(=O)c3ccco3)=C(O)C(=O)N2CC2CCCO2)cc1 (centres undefined),–,20.6 µM (active)

SMILES,"activity change, negative = growth inhibition",Potency
COCCn1cnnc1SCC(=O)Nc1cccc(S(=O)(=O)N2CCCCC2)c1,-15.9% (inactive),–
COC(=O)C[C@H]1C=C[C@H](NC(=O)c2ccc(F)cc2)[C@@H](CO)O1,-3.56% (inactive),–
NNC(=O)c1ccc(COCC(F)(F)C(F)F)cc1,-3.54% (inactive),–
COc1ccc(CN2CCC3(CCC(CNC(=O)c4ccco4)O3)CC2)cc1OC (centres undefined),-1.91% [at 9.04 µM] (inactive),–
CC1=C(C(=O)OCc2ccccc2)C(c2ccc(C(F)(F)F)cc2)NC(=O)N1CCCCCC(=O)O (centres undefined),-2.79% (inactive),–
CCc1nc(N2CCN(C(C)=O)CC2)c2c3c(sc2n1)CCCC3,-8.38% (inactive),–
CC1(C)Cc2nc3sc4c(SCC(=O)NC(c5ccccc5)c5ccccc5)ncnc4c3cc2CO1,–,8.2 µM (active)
CCN(CCCNC(=O)CCn1c(=O)[nH]c2ccsc2c1=O)c1ccccc1,6.83% (inactive),–
Cc1ccccc1Nc1nc(N)nc(CSc2ccccc2)n1,11.7% (inactive),–
COc1ccc(OCC(=O)Nc2ccc(NC(=O)c3ccco3)c(C)c2)cc1,-2.05% (inactive),–
COc1ccc(N(C)C(=O)C2CCN(S(=O)(=O)c3cc(Br)cc4c3N(C(C)=O)CC4)CC2)cc1,-3.73% (inactive),–
Cc1c(C)n(Cc2ccc(Cl)cc2)c2ccc(C(=O)NCCc3ccc(S(N)(=O)=O)cc3)cc12,–,18.4 µM (active)
COc1ccc(C(=O)Nc2c(N)nc(SCC(=O)Nc3ccc(C(C)=O)cc3)[nH]c2=O)cc1,-4.08% (inactive),–
O=C(O)c1cccc(N=NN2CCCCCC2)c1,6.37% (inactive),–
O=C(Oc1cc(OC(=O)c2ccccc2)c2c(c1)OC(c1ccc(OC(=O)c3ccccc3)c(OC(=O)c3ccccc3)c1)[C@@H](OC(=O)c1ccccc1)C2)c1ccccc1 (some centres undefined),11.4% (inactive),–
COc1ccc(S(=O)(=O)NCC(c2ccc(C)cc2)N2CCN(C)CC2)cc1OC (centres undefined),-12.4% (inactive),–
CCOc1ccc(CN2CCN(Cc3ccc4cc(F)ccc4n3)CC2CCO)cc1 (centres undefined),-4.39% (inactive),–
O=C(O)C1CCC(CNS(=O)(=O)c2ccc(Br)cc2)CC1 (centres undefined),0.756% (inactive),–
Cc1nnsc1C(=O)N/N=C/c1cccc(C(F)(F)F)c1,2.4% (inactive),–
Cc1ccc(S(=O)(=O)Nc2nc(N)n(-c3ccccc3)n2)cc1,1.91% (inactive),–
Cc1cccc(NS(=O)(=O)c2ccc(-c3cnc(C4CC4)o3)cc2)c1,–,0.731 µM (active)
O=C(NCc1ccc2c(c1)CCN2C(=O)c1ccccc1)Nc1cc(F)ccc1F,–,16.4 µM (active)
CN1CCN(C(=O)c2ccc(NC(=O)c3ccc(Br)o3)cc2)CC1,7.4% (inactive),–
CSc1ccc(/C=C2\NC(=O)NC2=O)cc1,-13.4% (inactive),–
O=C(Oc1ccccc1Cl)c1ccc(N2CCOCC2)c([N+](=O)[O-])c1,-13.1% (inactive),–
Cc1ccc(NC(=O)CN2CCc3ccccc3C2)cc1C,-29.3% (inactive),–

SMILES,"activity change, negative = growth inhibition",Potency
CC(C)C(=O)Nc1oc(-c2ccccc2)cc1C#N,11.7% (inactive),–
COc1ccc(C)cc1-n1nnnc1SCc1nc2ccccc2c(=O)[nH]1,–,13 µM (active)
CCCOc1ccc(C2c3c(-c4ccccc4O)n[nH]c3C(=O)N2Cc2cccnc2)cc1 (centres undefined),–,23.1 µM (active)
CCOc1ccc(C(O)Cn2c(=N)n(CCN3CCCCC3)c3ccccc32)cc1 (centres undefined),–,20.6 µM (active)
O=C(NN1C(=O)C2CCCCC2C1=O)c1ccco1 (centres undefined),4.06% (inactive),–
COc1cc(S(=O)(=O)N2CCN(C(=O)C3CC3)CC2)ccc1NC(C)=O,-6.15% (inactive),–
O=C(Nc1cccc(Cl)c1)c1cncn1-c1ccc(F)cc1,-3.46% (inactive),–
CC1CCN(C(=O)Cn2nnnc2CN2CCOCC2)CC1,14.7% (inactive),–
O=C(CCc1ccc(S(=O)(=O)NC2CCCCC2)cc1)NCc1ccccc1,-18.8% (inactive),–
COC(=O)[C@@]12C[C@@H](CC(=O)N3CCC(c4ccccc4)CC3)C(=O)N(Cc3ccccc3)C1=CCC(C)(C)C2,–,18.4 µM (active)
Cc1ccccc1CN1CCNC(=O)C1CC(=O)NCCC1=CCCCC1 (centres undefined),13% (inactive),–
Cc1cc(C)n(-c2c(F)c(F)c(COC(=O)c3ccccc3)c(F)c2F)n1,-8.41% (inactive),–
COC(=O)Cn1nc(-c2ccccc2)c2cc(Cl)ccc21,-2.26% (inactive),–
CCOc1ccc(NC(=O)Cn2cc(C(=O)c3ccc(C)cc3)c(=O)c3cc4c(cc32)OCCO4)cc1,–,inactive
Cc1c(Cl)c([N+](=O)[O-])nn1Cc1ccc(C(=O)N/N=C\c2cc(Cl)ccc2O)o1,–,3.66 µM (active)
CN(C)S(=O)(=O)c1ccc(N2CCCC2)c(C(=O)NCc2ccccc2)c1,-14.6% (inactive),–
CC(C)Cn1c(N2CCN(C(=O)/C=C/c3ccccc3)CC2)nc2ccccc21,–,18.4 µM (active)
COc1ccc(N=Cc2c(O)[nH]c3ccccc23)cc1OC,-29% (inactive),–
COc1cccc(CNC(=O)C2CCCN(S(=O)(=O)N3CC(C)CC(C)C3)C2)c1 (centres undefined),-22.7% (inactive),–
CC(=O)c1ccc(N2CCN(c3nc4c(S(=O)(=O)c5ccccc5)nnn4c4ccc(Cl)cc34)CC2)cc1,-4.91% (inactive),–
COC(=O)C[C@@H]1C=C[C@@H](NC(=O)c2cccnc2)[C@@H](CO)O1,2.13% (inactive),–
Cc1cc(NC(=O)CSc2nc3ccccc3n2CC(C)C)no1,0.712% (inactive),–
CCOc1ccc(NC(=O)CN(C)C(=O)COc2cccc(CC)c2)cc1OCC,-24.3% (inactive),–
CC(C)(C)C1CCC(C(=O)NCC(c2cccs2)N2CCOCC2)CC1 (centres undefined),–,16.4 µM (active)
O=C(OCC(=O)N1CCCCCC1)c1ccc(Br)c(S(=O)(=O)N2CCOCC2)c1,-9.49% (inactive),–
COc1ccc(Cc2nnc(NC(=O)c3ccc(OC)cc3OC)s2)cc1,-19.9% (inactive),–

SMILES,"activity change, negative = growth inhibition",Potency
CC1=C(C(=O)OCc2ccccc2)C(c2ccco2)n2ncnc2N1 (centres undefined),–,23.1 µM (active)
Cc1ccc(OCC(=O)OCc2cc(=O)n3nc(C4CC4)sc3n2)cc1C,4.85% (inactive),–
Cc1c(NS(=O)(=O)c2ccc(Cl)cc2)c(=O)n(-c2ccccc2)n1C,-2.45% (inactive),–
Oc1ccc2c(c1)OCC1c3cc4c(cc3OC21)OCO4 (centres undefined),6.48% (inactive),–
CCOc1ccc(NC(=O)c2c(NC(=O)Cc3ccccc3)sc3c2CCCCC3)cc1,–,18.4 µM (active)
COC(=O)c1c(NC(=O)COc2ccc(Cl)cc2Cl)sc2c1CC(C)(C)NC2(C)C,–,7.31 µM (active)
O=C(O)C(CCc1ccccn1)c1ccccc1 (centres undefined),24.6% (inactive),–
COc1ccccc1C(=O)Nc1ccnn1C1CCN(C(=O)C(C)(C)C)CC1,-7.39% (inactive),–
CN(Cc1ccccc1)C(=O)c1cc2c(=O)n(C)c3ccccc3c2s1,-4.23% (inactive),–
FC(F)(F)c1cc(Nc2nc3ccccc3c3nncn23)ccc1Cl,–,23.1 µM (active)
COc1ccccc1-c1sc2ccccc2c1-c1ccc(C(C)=O)cc1,-23% (inactive),–
CC(=O)c1nc2ccccc2n1Cc1ccccc1,2.81% (inactive),–
CCOC(=O)C1CCCN(C(=O)c2ccc3c(c2)sc2nc(-c4ccc(CC)cc4)cn23)C1 (centres undefined),–,4.11 µM (active)
NNC(=O)C1CCCn2c1nc1sc3c(c1c2=O)CCCC3 (centres undefined),8.97% (inactive),–
COc1ccc2ccccc2c1CNCc1ccccn1,-4.31% (inactive),–
COc1ccc(Cl)cc1NC(=O)CN1CCN(C(=O)N2CCOCC2)CC1,0.0115% (inactive),–
Cc1ccc(C(=O)NCCc2nnc(SCC(=O)Nc3cccc(C(=O)O)c3)n2C)cc1,0.587% (inactive),–
COc1ccccc1C(=O)Nc1cccc(C(=O)N2CCOCC2)c1,9.81% (inactive),–
O=C(CN1C(=O)COc2ccc(Cl)cc21)Nc1ccc(N2CCOCC2)cc1,-2.92% (inactive),–
COc1ccc(N(C)S(=O)(=O)c2cccc3nsnc23)cc1,11.3% (inactive),–
COc1ccc(CN2CN(C(C)C)CSC2=S)cc1,–,2.91 µM (active)
COc1ccc(NC(=O)C(CC(C)C)NC(=O)C2CCC(C)CC2)cc1 (centres undefined),-10.8% (inactive),–
CCc1nn(CCCC(=O)Nc2ccc(C)cc2C)c(=O)c2cc3occc3n12,-16.1% (inactive),–
COc1ccc(NC(=O)c2ccc3oc(=O)c(S(=O)(=O)c4ccc(F)cc4)cc3c2)c(OC)c1,0.795% (inactive),–
COc1ccc(C2=NO[C@@H]3C(=O)N(Cc4ccccc4)C(=O)[C@H]23)cc1OC,3.64% (inactive),–
COc1ccccc1C(=O)NCC(=O)OCC(=O)NNC(=O)c1ccc(Br)cc1,3.59% (inactive),–
